Experimental data from PubChem BioAssay (NCI).
Compounds without any hit were thinned out: in the full panel of roughly 83,000, 20% have a hit.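 Cells were grown in 96-well plates and exposed to the test compound at a single concentration for 48 hours; results are reported as percent growth, with values below 10 considered active.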 A number with no mark means an inactive call. Calls of active or inactive are those of the source.

Legend:
Test in all cases: NCI-60 one-dose screen, 48 h (100 = growth as untreated, 0 = no growth, -100 = all killed)
HCT-15 colon = test system: HCT-15 colon
HT29 colon = test system: HT29 colon
SNB-75 CNS = test system: SNB-75 CNS
SNB-19 CNS = test system: SNB-19 CNS
U251 CNS = test system: U251 CNS
PC-3 prostate = test system: PC-3 prostate
SK-MEL-5 melanoma = test system: SK-MEL-5 melanoma
UACC-62 melanoma = test system: UACC-62 melanoma
LOX IMVI melanoma = test system: LOX IMVI melanoma
SK-MEL-28 melanoma = test system: SK-MEL-28 melanoma
SK-MEL-2 melanoma = test system: SK-MEL-2 melanoma
EKVX NSCLC = test system: EKVX NSCLC
SN12C renal = test system: SN12C renal
UO-31 renal = test system: UO-31 renal
TK-10 renal = test system: TK-10 renal
ACHN renal = conditions: 10 µM unless noted
CAKI-1 renal = conditions: 10 µM unless noted
A498 renal = conditions: 10 µM unless noted
CCRF-CEM leukemia = conditions: 10 µM unless noted
MOLT-4 leukemia = conditions: 10 µM unless noted

COCCOc1cc2ncnc(N3CCN(S(=O)(=O)c4ccccc4Cl)CC3)c2cc1OCCOC
growth (HCT-15 colon; 10 µM unless noted): 52.3%
growth (HT29 colon; 10 µM unless noted): 81.8%
growth (SNB-75 CNS; 10 µM unless noted): 88.2%
growth (SNB-19 CNS; 10 µM unless noted): 86.1%
growth (U251 CNS; 10 µM unless noted): 90.1%
growth (PC-3 prostate; 10 µM unless noted): 71.2%
growth (SK-MEL-5 melanoma; 10 µM unless noted): 58.8%
growth (UACC-62 melanoma; 10 µM unless noted): 61%
growth (LOX IMVI melanoma; 10 µM unless noted): 83.1%
growth (SK-MEL-28 melanoma; 10 µM unless noted): 82.8%
growth (SK-MEL-2 melanoma; 10 µM unless noted): 88.1%
growth (EKVX NSCLC; 10 µM unless noted): 90.9%
growth (SN12C renal; 10 µM unless noted): 105%
growth (UO-31 renal; 10 µM unless noted): 70%
growth (TK-10 renal; 10 µM unless noted): 98.9%
growth (ACHN renal): 97.5%
growth (CAKI-1 renal): 86.6%
growth (A498 renal): 54.9%
growth (CCRF-CEM leukemia): 79%
growth (MOLT-4 leukemia): 65.2%

C[C@@H]1O[C@@H](O[C@H]2[C@@H](OC(=O)[C@]34CCC(C)(C)C[C@H]3C3=CC[C@@H]5[C@@]6(C)C[C@H](O)[C@H](O[C@@H]7O[C@H](CO)[C@@H](O)[C@H](O)[C@H]7O)[C@@](C)(CO)[C@@H]6CC[C@@]5(C)[C@]3(C)C[C@H]4O)OC[C@@H](O)[C@@H]2O)[C@H](O)[C@H](O[C@@H]2OC[C@@H](O)[C@H](O[C@@H]3OC[C@](O)(CO)[C@H]3O[C@@H]3OC[C@@H](O)[C@H](O)[C@H]3O)[C@H]2O)[C@H]1O[C@@H]1OC[C@](O)(CO)[C@H]1O
growth (HCT-15 colon; 10 µM unless noted): 86.4%
growth (HT29 colon; 10 µM unless noted): 60.3%
growth (SNB-75 CNS; 10 µM unless noted): 92.6%
growth (SNB-19 CNS; 10 µM unless noted): 80.7%
growth (U251 CNS; 10 µM unless noted): 42%
growth (PC-3 prostate; 10 µM unless noted): 66%
growth (SK-MEL-5 melanoma; 10 µM unless noted): 88.3%
growth (UACC-62 melanoma; 10 µM unless noted): 79.2%
growth (LOX IMVI melanoma; 10 µM unless noted): 81.3%
growth (SK-MEL-28 melanoma; 10 µM unless noted): 9.31% (active)
growth (SK-MEL-2 melanoma; 10 µM unless noted): 17.5%
growth (EKVX NSCLC; 10 µM unless noted): 39.7%
growth (SN12C renal; 10 µM unless noted): 25.5%
growth (UO-31 renal; 10 µM unless noted): 28.6%
growth (TK-10 renal; 10 µM unless noted): 74.2%
growth (ACHN renal): 78%
growth (CAKI-1 renal): 71.8%
growth (A498 renal): 5.96% (active)
growth (CCRF-CEM leukemia): 86%
growth (MOLT-4 leukemia): 86.6%

COc1ccc(C(=O)/C=C/c2ccc(OCc3ccc(Cl)cc3)cc2)cc1OC
growth (HCT-15 colon; 10 µM): 92.9%
growth (HCT-15 colon; 100 µM): 34.1%
growth (HT29 colon; 10 µM): 87.2%
growth (HT29 colon; 100 µM): 35.8%
growth (SNB-75 CNS; 10 µM): 96.9%
growth (SNB-75 CNS; 100 µM): -26.3% (active)
growth (SNB-19 CNS; 10 µM): 105%
growth (SNB-19 CNS; 100 µM): -47.3% (active)
growth (U251 CNS; 10 µM): 93.2%
growth (U251 CNS; 100 µM): -90.3% (active)
growth (PC-3 prostate; 10 µM): 97.5%
growth (PC-3 prostate; 100 µM): 16.9%
growth (SK-MEL-5 melanoma; 10 µM): 92.3%
growth (SK-MEL-5 melanoma; 100 µM): -10.4% (active)
growth (UACC-62 melanoma; 10 µM): 96.1%
growth (UACC-62 melanoma; 100 µM): 23.6%
growth (LOX IMVI melanoma; 10 µM): 88.8%
growth (LOX IMVI melanoma; 100 µM): 22.1%
growth (SK-MEL-28 melanoma; 10 µM): 103%
growth (SK-MEL-28 melanoma; 100 µM): 55.9%
growth (SK-MEL-2 melanoma; 10 µM): 98.3%
growth (SK-MEL-2 melanoma; 100 µM): 48.5%
growth (EKVX NSCLC; 10 µM): 109%
growth (EKVX NSCLC; 100 µM): 29.1%
growth (SN12C renal; 10 µM): 107%
growth (SN12C renal; 100 µM): 28.5%
growth (UO-31 renal; 10 µM): 85.8%
growth (UO-31 renal; 100 µM): 41.4%
growth (TK-10 renal; 10 µM): 101%
growth (TK-10 renal; 100 µM): 0.092% (active)
